# Laboratory results: the supplement of paper PMC3334620
# In all, about 33,000 sequences were measured (“E-score (-0.5 to 0.5)”: median about -8e-05, highest 2% from about 0.23 on). For the sample, the highest values were picked, then their nearest neighbours and some sequences at random.
# Target: T1, Nrg2 (UniProt P38082)
# T1 sequence: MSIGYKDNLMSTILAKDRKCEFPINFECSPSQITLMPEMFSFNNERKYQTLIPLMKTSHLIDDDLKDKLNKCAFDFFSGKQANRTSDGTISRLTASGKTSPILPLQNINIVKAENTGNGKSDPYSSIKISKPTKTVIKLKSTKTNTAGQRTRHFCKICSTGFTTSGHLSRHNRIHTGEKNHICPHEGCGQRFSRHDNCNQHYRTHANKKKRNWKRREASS
# Test: PBM E-score (8-mer binding enrichment) (E-score (-0.5 to 0.5)); higher = stronger / more preferred TF binding
# Details: protein concentration: 100 nM; construct: GST-full length
# Procedure: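 Universal 'all 10-mer' protein binding microarrays (Agilent AMADID 015681) probed with GST-tagged S. cerevisiae TFs (full-length or DBD) made by in vitro transcription/translation (PURExpress), about 100-200 nM. Bound TF was detected with fluorescent anti-GST. Each ungapped 8-mer (which stands for itself and its reverse complement) is scored by the PBM enrichment score (E-score), a modified Wilcoxon-Mann-Whitney statistic from -0.5 to +0.5, computed with the Universal PBM Analysis Suite. Scale: above 0.35 generally sequence-specific binding.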
row,Sequence,PBM E-score
1,CCTAATCG,0.16
2,ACTAGTAA,0.036
3,AACTTATC,0.121
4,CCCTGGAC,0.295
5,CAATCGAA,0.258
6,ACCTGAGG,-0.134
7,ACGCGGAA,-0.0174
8,TAAATGAA,0.0819
9,GCGCTGGA,0.0138
10,ATGTATTA,-0.041
11,CGCTACAG,-0.103
12,CAAAGCAC,-0.0605
13,CCGCCCTC,-0.112
14,CGAAGCGC,-0.0339
15,AATTTGAC,0.127
16,CGAGCTAC,0.124
17,CGCTTATC,-0.0744
18,ACGCGATC,0.146
19,TAATATTA,0.322
20,ACAATACA,0.148
21,GCAGGGGA,-0.192
22,ATATATGA,0.0746
23,ATACATAT,0.235
24,GATCGAAA,0.108
25,CACAGGGC,0.179

row,Sequence,PBM E-score
1,AAATTGGG,0.0734
2,GGAAATCA,-0.049
3,CTGGACCC,0.275
4,TACGGATA,0.0194
5,GGCGCGAC,0.149
6,AGCAGACT,-0.138
7,CCCTGTGC,0.263
8,AGTGCAAT,0.0654
9,ACAACCAT,0.24
10,CCCACCCG,0.231
11,AACGGATA,0.258
12,CAATTCGG,0.0993
13,ACTCTAAA,0.101
14,TGAACAAA,0.244
15,TCGATACA,0.243
16,CGTTTCAC,-0.00605
17,GCCTGACA,-0.173
18,CGACACCA,-0.124
19,ATACCCTC,0.0223
20,TTATTAAA,0.196
21,GACCCATA,0.118
22,CTTTGTTC,0.0376
23,ACTCAAGC,-0.148
24,AGTAGATA,0.249
25,AGAATGCT,0.108

row,Sequence,PBM E-score
1,CATATAAA,0.00613
2,ACCGACAA,0.0162
3,CGTATTTA,0.248
4,GAGATACA,0.296
5,CGAGCTCC,0.12
6,ATACAACA,0.246
7,CGAGACCG,-0.0751
8,ACCCTTAG,0.123
9,CGCAATAC,0.231
10,ACCCTGAG,0.368
11,AGAGATTC,0.0502
12,GATGCTCA,-0.12
13,ATTTATCG,0.0781
14,CCGCCTGA,-0.0981
15,CGTCAGGA,-0.112
16,CGAGCTGA,0.243
17,ACATGCTC,0.00619
18,GCCACGGA,-0.0858
19,ACTCAGGC,0.00622
20,AGTACTAC,0.118
21,TAATATCA,0.0975
22,AGTATATC,0.107
23,AAACAAAT,0.235
24,AATTTCCG,0.206
25,AAGGTTTG,0.0916

row,Sequence,PBM E-score
1,ATAGTAGG,0.0354
2,AACGGCAC,-0.244
3,ATGCCCAT,-0.093
4,ATATCATA,0.174
5,ACCCCTGG,0.0828
6,ACCCTAGC,0.0587
7,AATACTAG,0.241
8,CAAAGCAG,0.0557
9,AATGGAAT,0.241
10,AAACGGAT,0.205
11,AACCCTTA,0.235
12,CCCCTTGA,0.2
13,CATGAACC,0.233
14,AAGACGGT,-0.161
15,GTGACAAC,0.112
16,AGATCAAA,0.0337
17,CTCTTTTA,-0.0622
18,ACGCGCGG,0.192
19,GAATATTC,0.24
20,AAGAAGCC,0.162
21,CTCTGCTC,-0.0804
22,CCCTGAGC,0.236
23,AATGCAAA,0.244
24,AGAACCGC,0.0943
25,AAATCCAG,0.196

row,Sequence,PBM E-score
1,CCAGGGAA,0.0205
2,AGAATGGC,0.0093
3,CGGGACCG,-0.0394
4,GAAGCCTC,-0.146
5,AATGAACC,0.00986
6,ATAATCGC,-0.0299
7,AGAGGAAC,-0.113
8,CATACTAC,0.151
9,TCGGAACA,0.313
10,CAACCGCA,0.0352
11,TAAAGCCA,0.0522
12,CCAGGGAG,-0.107
13,CCGCGCGC,0.236
14,GGCGACAA,-0.0104
15,ATTGGTCA,0.0477
16,ACCTCGAT,0.147
17,AAACTAGG,-0.0197
18,GAATATGA,-0.0524
19,AACCTTAC,0.108
20,CCCTGACC,0.3
21,CAAGAGAG,-0.0197
22,ATGGGGTC,0.299
23,CATTCGTA,-0.0996
24,AATGCGAG,0.107
25,CATGTTGC,-0.0978

row,Sequence,PBM E-score
1,ACGCGACC,-0.0575
2,AATCGATA,0.158
3,TATGAGCA,-0.127
4,CTCACGCA,0.353
5,GAGCTCGA,0.183
6,AGTGTATG,0.0501
7,CGTCACAA,0.0516
8,CTAGGCAC,-0.162
9,ATTAGTTG,0.256
10,GAAGAGAA,-0.0264
11,GTAAATAC,-0.0746
12,TAATGATA,0.243
13,CTGGTTCC,0.158
14,TAGACCAA,0.121
15,AGATTGCG,0.00885
16,ACTTTCGC,-0.0735
17,GTCCCCAC,-0.178
18,ACAGTGGT,0.0526
19,GCCACAAA,0.0838
20,ATACTGAT,0.225
21,ATATCCGG,0.0451
22,CTCATAGA,-0.061
23,CTATGGCA,-0.0101
24,ACAACCAC,-0.0501
25,AACAGGGA,0.176

row,Sequence,PBM E-score
1,AGTATTAA,0.219
2,CGAGATTC,0.143
3,ACCAGAAA,0.041
4,ACTCTATG,0.056
5,TCAGTGCA,0.0253
6,ATTGTCGA,0.0199
7,ACTTCCTG,0.0859
8,GACTTCGA,-0.106
9,AAGATATC,0.149
10,ATTGCACC,0.0876
11,ATGAATGC,0.13
12,CATAATTA,0.173
13,ATACTGTG,-0.0451
14,AGTAATAG,0.247
15,GTGTAGCA,-0.149
16,GGTAGACC,-0.00427
17,ATCCCATA,-0.0872
18,GCTCATTA,-0.058
19,AGTATGAT,0.223
20,CATTCGAA,0.0948
21,AAATAATT,0.243
22,CTCTGGTA,-0.0435
